PubChem BioAssay (NCATS)
A number with no mark means an inactive call. Activity calls are given as the source filed them. Calls follow the shape of the dose curve; as a rule, active = well fitted curve in the direction sought with a large enough effect; inconclusive = small, poorly fitted or top-dose-only effect, or another doubt; inactive = no such curve, though single readings can be large or run the other way.

biological target: Alpha-galactosidase (Coffea arabica) (UniProt Q42656); assay: Counterscreen for Glucocerebrosidase Inhibitors: qHTS Assay for Coffee Bean alpha-Galactosidase at pH 4.5 (AID 957); settings: purified coffee bean alpha-galactosidase, fluorogenic substrate; series mostly up to 76.9 µM; activity change, negative = inhibition: at the top concentration;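 also: plate controls were enzyme alone for no effect and no enzyme for full effect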
Description: NIH Chemical Genomics Center [NCGC]
NIH Molecular Libraries Screening Centers Network [MLSCN]
PI Name: Zheng, Wei [NIH]
Alpha-galactosidase is a homodimeric glycoprotein that hydrolyzes the terminal alpha-galactosyl moieties from glycolipids and glycoproteins. Deficiency of this enzyme results in Fabry Disease with progressive accumulation of globotriaosylceramide and other glycosphingolipids in vascular endothelial cells that causes renal failure, myocardial infarction and stroke, and premature death in patients. It has reported that the improper folding and trafficking of alpha-galactosidase resulted from the genetic mutations may account for a significant numbers of Fabry patients. […] We optimized this coffee bean alpha-galactosidase assay in 1536-well plate format as a counter-screen assay for identifying the selective small molecule inhibitors of other lysosomal enzymes.
NCGC Assay Protocol Summary:
This is a fluorogenic enzyme assay with 4-Methylumbelliferyl alpha-D-galactopyranoside as the substrate and green coffee bean […] (from Sigma-Aldrich) as the enzyme preparation. Upon the hydrolysis of this fluorogenic substrate, the resulting product, […]. 4-Methyllumbelliferone, can be excited at 365 nm and emits at 440 nm which can be detected by a standard fluorescence plate reader. Data were normalized to the controls for basal activity (without enzyme) and 100% activity (with enzyme). In the AC50 values were determined from concentration-response data modeled with the standard Hill equation.
Assay buffer: 50 mM citric acid, 0.005% Tween-20, pH 4.5. (pH 5.9 is an optimal condition for this enzyme assay. This assay in pH 4.5 is used for comparison the inhibitor activities with the human alpha-galactosidase assay)
1536-well assay protocol for the coffee bean alpha-galactosidase:
(1) Add 2 ul/well of enzyme (2 nM final)
(2) Add 23 nL compounds in DMSO solution. The final titration was 0.7 nM to 77 uM.
(3) Add 1 ul of substrate (80 uM final)
(4) Incubate at room temperature for 20 min.
(5) Add 2 ul stop solution (1M NaOH and 1M Glycine mixture, pH 10)
(6) Detect the assay plate in a ViewLux plate reader (PerkinElmer) with Ex=365 nm and Em=440nm.
Keywords: Alpha-galactosidase, Fabry Disease, pharmacological chaperone, chaperone therapy, high throughput screening, alpha-galactosidase inhibitor, MLSMR, MLSCN, NIH Roadmap, qHTS and NCGC

Sequence of Alpha-galactosidase (Coffea arabica) (Q42656 whole entry, looked up): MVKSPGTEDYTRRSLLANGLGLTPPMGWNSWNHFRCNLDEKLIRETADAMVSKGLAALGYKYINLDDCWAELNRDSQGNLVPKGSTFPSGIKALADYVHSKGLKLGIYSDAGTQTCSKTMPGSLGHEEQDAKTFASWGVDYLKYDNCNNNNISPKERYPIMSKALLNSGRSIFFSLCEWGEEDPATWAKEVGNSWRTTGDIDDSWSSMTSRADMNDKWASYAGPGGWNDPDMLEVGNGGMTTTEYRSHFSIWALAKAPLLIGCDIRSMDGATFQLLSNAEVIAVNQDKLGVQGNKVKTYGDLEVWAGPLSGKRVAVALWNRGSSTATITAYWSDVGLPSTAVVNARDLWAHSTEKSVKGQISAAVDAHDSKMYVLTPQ

| Compound | outcome | activity change, negative = inhibition [%] |
| --- | --- | --- |
| C[N+]1(C)C2CC(OC(=O)C(CO)c3ccccc3)CC1[C@@H]1O[C@H]21 (some centres undefined) | inactive | – |
| COc1cc(C[C@H](C)N)c(OC)cc1I | inactive | – |
| C[C@@H]1O[C@H]1P(=O)(O)O | – | -2.31 |
| C[C@@]12CC[C@H]3[C@@H](CC=C4C[C@H](OS(=O)(=O)O)CC[C@]43C)[C@H]1CCC2=O | – | -0.144 |
| O=C(O)[C@H]1CCN1 | – | -1.22 |
| COc1cc([C@@H](O)CN)ccc1O | – | -0.0465 |
| N[C@H](Cc1ccc(N(CCCl)CCCl)cc1)C(=O)O | – | -1.34 |
| NC[C@H](O)c1cc(O)c(O)cc1F | – | -1.72 |
| Nc1ncnc2c1ncn2[C@@H]1O[C@@H](COP(=O)(O)CP(=O)(O)OP(=O)(O)O)[C@H](O)[C@@H]1O | – | 2.07 |
| COc1ccc2c(c1)[C@]13CCCC[C@@H]1[C@H](C2)NCC3 | – | -3.08 |
| O=C(O)[C@H]1[C@H](C(=O)O)[C@H]2CC[C@@H]1O2 | – | -1.73 |
| C[Se]C[C@@H](N)C(=O)O | – | 2.6 |
| NC(=O)CN1C[C@@H](O)CC1=O | – | 3.76 |
| CC(C)C[C@H](NP(=O)(O)O[C@@H]1O[C@@H](C)[C@@H](O)[C@@H](O)[C@H]1O)C(=O)N[C@@H](Cc1c[nH]c2ccccc12)C(=O)O | – | 0.543 |
| C[C@@]12CC[C@H]3[C@@H](CCC4=C(O)C(=O)CC[C@]43C)[C@H]1CCC2=O | – | -0.902 |
| COC(=O)[C@H](N)CCCN=C(N)N[N+](=O)[O-] | – | -0.75 |
| C#CCN[C@@H](C)Cc1ccccc1 | – | 1.27 |
| C=CCN1CC[C@]23c4c5ccc(O)c4O[C@@H]2/C(=N/NC(=O)c2ccccc2)CC[C@@]3(O)[C@H]1C5 | – | -5.57 |
| N[C@H](CCl)C(=O)O | – | -1.77 |
| CO[C@@H]1CC=C2CCN3CCC4=C(CC(=O)OC4)[C@]23C1 | – | 2.5 |

| Compound | outcome | activity change, negative = inhibition [%] |
| --- | --- | --- |
| C[C@@]12CC[C@H]3[C@@H](CC[C@@H]4C[C@H](O)CC[C@]43C)[C@H]1CC[C@H]2O | – | -1.13 |
| C[C@]12CC[C@H](O)C[C@@H]1CC[C@H]1[C@H]2CC[C@]2(C)[C@H](C(=O)CO)CC[C@@H]12 | – | 0.374 |
| CC(=O)OCC1=C(C(=O)[O-])N2C(=O)[C@@H](NC(=O)CCC[C@@H](N)C(=O)[O-])[C@@H]2SC1.[Zn+2] | – | 0.202 |
| CC(=O)c1c(O)c(C)c(O)c(Cc2c(O)c3c(c(C(=O)/C=C\c4ccccc4)c2O)OC(C)(C)C=C3)c1O | – | -4.16 |
| CC(C)N[C@@H](C)Cc1ccc(I)cc1 | – | -1.24 |
| CC(=O)[C@@H]1CC[C@H]2[C@H]3CC[C@H]4C[C@@H](O)CC[C@]4(C)[C@@H]3CC[C@]12C | – | -6.56 |
| C[C@@H]1Cc2cc3c(cc2C(c2ccc(N)cc2)=NN1)OCO3 | – | -8.24 |
| N[C@H](Cn1ccc(=O)[nH]c1=O)C(=O)O | – | -0.981 |
| CN1C[C@@H](CS(=O)(=O)N(C)C)C[C@H]2c3cccc4c3c(cn4C)C[C@@H]21 | – | -2.11 |
| Oc1ccc2c3c1O[C@@H]1c4[nH]c5c(c4C[C@@]4(O)[C@@H](C2)N(CC2CC2)CC[C@]314)C[C@]1(O)[C@@H]2Cc3ccc(O)c4c3[C@@]1(CCN2CC1CC1)[C@H]5O4 | – | -7.21 |
| C[C@@H](Cc1ccc(O)cc1)NC[C@@H](O)c1cc(O)cc(O)c1 | – | -1.17 |
| CCCN1CC[C@@H]2c3cc(O)ccc3CC[C@H]21 | – | -0.445 |
| COc1ccc2c(c1O)-c1cccc3c1[C@H](C2)N(C)CC3 | – | 1.86 |
| C[C@]12CC[C@H](O)CC1=CC[C@@H]1[C@H]2CC[C@]2(C)C(=O)CC[C@H]12 | – | 1.38 |
| CCN(CC)c1ncnc2c1ncn2[C@@H]1O[C@@H](COP(=O)(O)OP(=O)(O)C(Br)(Br)P(=O)(O)O)[C@H](O)[C@@H]1O | – | 2.75 |
| CCn1cnc2c(Nc3cccc(Cl)c3)nc(N[C@@H]3CCCC[C@H]3N)nc21 | – | -3.28 |
| CCNC(=O)[C@@H]1O[C@@H](n2cnc3c(N)ncnc32)[C@@H](O)[C@H]1O | – | 0.972 |
| COc1ccc2c3c1O[C@@H]1C(=O)CC[C@@]4(O)[C@@H](C2)N(CC2CC2)CC[C@]314 | – | -1.61 |
| C[N+]1(C)CCc2cc3c(cc2[C@@H]1[C@@H]1OC(=O)c2c1ccc1c2OCO1)OCO3 | – | -1.88 |
